Mito fusion act – blocks mitochondrial division or promotes mitochondrial fusion. S. cerevisiae fusion-defective mutant growth rescue, CellTiterGlo 48 h. Potency, µM (highest dose often 46.1 µM), for inactives: at the top dose growth rescue (activation), most hits filed as activators. actives 0.23% (n = 320,000). AID 485298; further: % of control where 0% means no effect; nearly all actives have a fitted effect of over 45% in size
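Read-out: ATP-based luminescence (CellTiterGlo, 10 min ambient) reporting growth of fusion-defective ts yeast after 48 hours at 37C on glycerol/ethanol YPEG medium in the presence of compound.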
aSyn yeast inh – inhibitors of alpha-synuclein toxicity in yeast | Yeast expressing alpha-synuclein, growth rescue, BacTiter-Glo, 24 h | actives 0.14% (n = 370,000) | Potency, µM (top dose mostly 46.1 µM), without a hit: at the top dose growth rescue (activation), usual class: activators; further: % of control where 0% means no effect; nearly all actives have a fitted effect of over 65% in size
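Rescue of yeast growth: cells expressing toxic alpha-synuclein, induced in galactose at OD600 0.02, incubated with compound 24 h at 30 C. ATP luminescence quantified growth; inhibitors of toxicity appear as activators.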
ERG-DNA inh – ERG Ets/DNA interaction inhibition. fluorescence polarization, His-ERG Ets domain / labelled DNA. Potency, µM (titrated, usually from 76.9 µM), for the others: at the top dose FP activity, negative = inhibition, most hits filed as inhibitors. actives 0.028% (n = 370,000). AID 624246; active means well fitted inhibition curve with a large enough effect in the polarisation, with a control signal flat; inconclusive means small, poorly fitted or top-dose-only effect, or effect the other way, or a change in a side signal; inactive means no such curve, though single readings can be large or run the other way; the % refers to the polarisation;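 further: polarization taken with two DNA probes labelled with fluorescein and Texas red; % of control where 0% means no effect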
Target sequence (P11308 whole entry, looked up, the tested form may be a part): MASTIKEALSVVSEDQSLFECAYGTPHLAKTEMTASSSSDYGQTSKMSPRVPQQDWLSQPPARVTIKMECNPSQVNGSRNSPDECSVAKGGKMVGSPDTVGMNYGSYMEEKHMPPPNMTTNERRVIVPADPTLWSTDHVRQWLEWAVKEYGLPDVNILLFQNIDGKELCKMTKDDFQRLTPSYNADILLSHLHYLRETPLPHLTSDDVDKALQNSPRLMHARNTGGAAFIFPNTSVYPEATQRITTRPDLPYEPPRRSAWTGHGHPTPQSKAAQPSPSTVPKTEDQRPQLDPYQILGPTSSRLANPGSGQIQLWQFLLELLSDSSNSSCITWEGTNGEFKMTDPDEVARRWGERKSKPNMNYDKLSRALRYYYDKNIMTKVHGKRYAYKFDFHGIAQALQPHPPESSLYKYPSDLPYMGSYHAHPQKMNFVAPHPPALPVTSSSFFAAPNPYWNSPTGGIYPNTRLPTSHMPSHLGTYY
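His-tagged ERG Ets domain (1 uM in the protein solution; 300mM KCl, 50mM Tris-HCl, 1mM EDTA, 1mM DTT, pH 7.5) received compound, then a probe mix of 5 nM fluorescein-DNA and 100nM Texas-615-DNA. Fluorescence polarization was read for both dyes.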
TDP-43 yeast inh – inhibitors of TDP-43 toxicity in yeast | Potency, µM (highest dose often 46.1 µM), without a hit: at the highest dose growth rescue (activation), most hits filed as activators | TDP-43 expressing yeast growth rescue, BacTiter-Glo, 24 h | actives 1.8% (n = 410,000); further: % of control where 0% means no effect; nearly all actives have a fitted effect of over 50% in size
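Cell-based yeast growth screen: TDP-43 expression induced in galactose, inoculum OD600=0.02 after raffinose pregrowth to mid-log. Read-out BacTiter-Glo luminescence at 24 hr, 30 deg C; inhibition of toxicity seen as signal increase.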
Abeta rescue – A-beta toxicity reversal in yeast | actives 0.063% (n = 410,000) | yeast expressing A-beta42, growth rescue, OD600, 48 h; response scale: 0% DMSO, 100% iron-clioquinol control | Potency, µM (doses to about 46.1 µM), usual class: activators; further: nearly all actives have a fitted effect of over 55% in size
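Yeast growth medium received pinned compounds, then yeast cells expressing toxic A-beta were added; plates incubated at 30 C for 48 hr. Growth read as absorbance at 600 nm, normalized to DMSO and equimolar FeCl3 plus clioquinol controls.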
FUS suppressor – rescues growth of FUS-expressing yeast | S. cerevisiae FUS-expressing, growth rescue, OD600, 24 h | Potency, µM (highest dose often 76.6 µM), most hits filed as activators | actives 0.24% (n = 390,000);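 further: plate controls were DMSO vehicle for no effect and reference control for full effect; nearly all actives have a fitted effect of over 55% in size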
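FUS-expressing yeast, raffinose-pregrown, induced in 2% galactose minimal medium at OD 0.005; compounds in a dilution series, 24hr at 30C. Growth restoration read as absorbance at 600 nm. CP55940 positive control, DMSO negative.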
Starred values were filed as active, the others as inactive; i = inactive; u = inconclusive; x = not tested or not shown. In the library only some 2.2% were active in any assay of this set; here they are far more common. Unless noted, the call rests on the fitted dose curve; in most records, active means well fitted curve in the direction sought with a large enough effect; inconclusive means small, poorly fitted or top-dose-only effect, or another doubt; inactive means no such curve, though single readings can be large; an effect the other way counts as inactive or inconclusive. Potency means the concentration at half of the fitted maximal effect.

SMILES	Mito fusion act	aSyn yeast inh	ERG-DNA inh	TDP-43 yeast inh	Abeta rescue	FUS suppressor
CSc1ccc(C(c2c(O)c3ccccc3oc2=O)c2c(C)n(C)n(-c3ccccc3)c2=O)cc1 (stereo unspecified)	13%	12%	3%	-17%	i	u
Clc1ccc2sc(C3CCNCC3)nc2c1	-25%	0%	1%	6%	i	i
Cc1cc(C(C#N)c2ccc(Cl)cc2)c(Cl)cc1NC(=O)c1cc(I)cc(I)c1O (stereo unspecified)	-31%	-1%	11%	-3%	i	i
COC(=O)C1=C(c2ccccc2OCc2ccccc2)C[C@@H]2CC[C@H]1N2C(=O)NCc1ccc([N+](=O)[O-])cc1	u	14%	2%	23%	i	28µM*
COC(=O)C1=C(c2ccccc2OCc2ccccc2)C[C@@H]2CC[C@H]1N2C(=O)NCc1ccc(N(C)C)cc1	u	18%	5%	19%	i	i
Nc1ccc2c(c1)Cc1cc([N+](=O)[O-])ccc1-2	23%	u	1%	8.9µM*	i	i
COC(=O)C1=C(c2ccc(OC(F)(F)F)cc2)C[C@@H]2CC[C@H]1N2C(=O)NC1Cc2ccccc2C1	u	1%	17%	35µM*	i	u
Cc1cccc(NC(=O)COC(=O)c2cc(C)n(C3CC3)c2C)c1	18%	17%	3%	35µM*	i	i
COc1cc2nc(N3CCCN(C)CC3)nc(N(C)C3CCN(C)CC3)c2cc1OC	x	0%	x	x	x	x
Cc1ccc(NC(=O)CN2C(=O)CN=C(c3ccccc3)c3cc(Cl)ccc32)cc1	26%	u	-13%	14µM*	i	u
NC(CCc1ccccc1)c1csc(NC(=O)Nc2ccccc2Oc2ccccc2)n1 (stereo unspecified)	x	-49%	x	9%	i	u
Cn1c(C(=O)NCCOc2ccccc2Cl)cc(=O)n(C)c1=O	5%	-7%	7%	-33%	i	i
CCC(C)NC(=O)CCC(=O)OC1O[C@H]2OC3(C)CC[C@H]4[C@H](C)CCC(C1C)C24OO3 (stereo partly specified)	21%	-9%	-5%	35µM*	i	i
CC(=O)[C@H]1CCC2C3CC[C@H]4C[C@H](O)CC[C@]4(C)C3CC[C@@]21C (stereo partly specified)	5.2µM*	-1%	x	x	x	x
CCC1(C)CC(C(N)=S)CCO1 (stereo unspecified)	8%	-36%	-6%	-94%	i	i
Cc1cccc(OC(=O)n2c(=S)oc3cc(Cl)ccc32)c1	u	-36%	-5%	-31%	i	x
CC(C)(Oc1ccc(Cl)cc1)C(=O)OCC(=O)N1CCN(c2ccccc2)CC1	2%	13%	2%	14µM*	i	i
O=C1NCN(c2ccccc2)C12CCN(C(c1cc3ccccc3o1)c1nnnn1C1CCCCC1)CC2 (stereo unspecified)	x	17%	x	26%	i	11µM*
COC(=O)C1=C(c2cccc(OCc3ccccc3)c2)C[C@@H]2CC[C@H]1N2C(=O)NCCOc1ccc(OC)cc1	18%	-7%	-7%	25%	i	u
O=[N+]([O-])c1cccc(NP(=O)(Oc2ccccc2)Oc2ccccc2)c1	-9%	u	-4%	22µM*	i	i
CN(C)c1ccc(NC(=O)CN2C(=O)CN=C(c3ccccc3)c3cc(Cl)ccc32)cc1	2%	3%	-1%	16%	i	u
COC(=O)C1=C(c2ccc(F)cc2OCc2ccccc2)C[C@@H]2CC[C@H]1N2C(=O)NCc1ccc(Br)cc1	u	12%	3%	3.5µM*	i	u
CCC(=NC(C)c1ccccc1)c1c(O)n(C)c(=O)n(C)c1=O (stereo unspecified)	0%	11%	-5%	u	i	i
O=C(Nc1cccc(C(F)(F)F)c1)C1CCCN1S(=O)(=O)c1cccc2nsnc12 (stereo unspecified)	x	x	-3%	u	i	i
S=P(c1ccccc1)(c1ccccc1)c1cnc2ccccn12	x	x	x	x	x	22µM*
SMILES	Mito fusion act	aSyn yeast inh	ERG-DNA inh	TDP-43 yeast inh	Abeta rescue	FUS suppressor
O=S(=O)(c1ccc(Cl)cc1)N1Cc2cc(Br)ccc2-n2nncc2C1	x	4%	x	20µM*	i	i
Clc1ccccc1CN1CCN(c2ccccc2)CC1	3%	1%	-25%	-21%	i	i
c1ccc(N2CCN(c3ncnc4c3nc3n4CCCCC3)CC2)cc1	x	x	-6%	14µM*	i	i
Cc1ccc(S(=O)(=O)N(C)C[C@@H]2Oc3ncc(Br)cc3C(=O)N([C@H](C)CO)C[C@H]2C)cc1	x	-9%	x	27%	i	i
Cc1ccc(-c2ccc3c(c2)O[C@H](CN(C)C(=O)CC2CC2)[C@H](C)CN([C@@H](C)CO)S3(=O)=O)cc1	x	-3%	x	u	i	i
C[C@]12CC[C@H](O)CC1=CC[C@@H]1[C@@H]2CC[C@]2(C)C(=O)CC[C@@H]12	x	u	18%	16µM*	i	i
CCOC(=O)c1c(NC(NC(=O)CF)C(Cl)(Cl)Cl)sc2c1CCCC2 (stereo unspecified)	13%	10%	4%	22µM*	i	i
Nc1cccc(N=Cc2c(O)n(Cc3ccc(F)cc3)c(=O)[nH]c2=O)c1	-2%	-1%	-3%	7%	i	11µM*
COC(=O)C1=C(c2ccc(F)cc2OCc2ccccc2)C[C@@H]2CC[C@H]1N2C(=O)NCc1ccc(OC)cc1	u	7%	12%	u	i	i
Cc1cccc(N2CCN(C(=O)CCNS(=O)(=O)c3ccc4c(c3)oc(=O)n4C)CC2)c1C	20µM*	1%	-1%	11%	i	i
Cc1c(C(c2ccc(Cl)cc2Cl)c2c(O)c3ccccc3oc2=O)c(=O)n(-c2ccccc2)n1C (stereo unspecified)	25%	3%	-8%	10µM*	i	i
O=c1c(-c2ccccc2)c(O)c2ccccc2n1-c1ccccc1	u	-14%	15%	13µM*	i	i
CC(C)(C)n1nnnc1C(c1cc2ccccc2o1)N1CCC2(CC1)C(=O)NCN2c1ccccc1 (stereo unspecified)	x	1%	x	22%	i	u
O=[N+]([O-])c1cccc(O)c1	-3%	4%	-9%	u	i	i
NCCCNCCSP(=O)(O)O	-34%	-11%	x	x	x	x
C=C(C)Cn1c(-c2cccc([N+](=O)[O-])c2)n[nH]c1=S	21%	-4%	42%	23%	i	i
COc1ccc(CNC(=O)c2cnn3c(C)c(Cc4ccc(F)cc4)c(C)nc23)cc1	x	x	-7%	u	i	i
C[C@@H]1CC[C@H]2[C@@H](C)C(=O)O[C@@H]3O[C@@]4(C)CC[C@@H]1[C@]32OO4	-5%	0%	4%	4.5µM*	i	i
COC(=O)C1=C(c2ccc3ccccc3c2)C[C@@H]2CC[C@H]1N2C(=O)NC1Cc2ccccc2C1	u	0%	7%	u	i	u
COc1cccc(C2CCN(CC(=O)Nc3cc(Cl)ccc3OC)CC2O)c1 (stereo unspecified)	u	-3%	20µM*	-17%	i	i
COc1cccc(N2CCN(C(=O)C3CCCN(S(=O)(=O)c4ccc5c(c4)oc(=O)n5C)C3)CC2)c1 (stereo unspecified)	u	-1%	-2%	13%	i	i

Screening results: PubChem BioAssay, National Center for Advancing Translational Sciences (NCATS)
